Source: PubChem BioAssay
This excerpt belongs to a sample that is enriched for hits.
D1 allo mod: D1 dopamine receptor (human) allosteric modulation; P21728; HEK293 D1, CRE-luciferase, dopamine EC30 potentiation; actives deviate in either direction; B-score at 10 µM; 58,000 compounds, 5.9% hits;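 active = luminescence count or its row- and column-corrected plate score outside the 99.7% band of the plate's sample wells, on either side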
hDAT+cocaine: human DAT dopamine uptake with cocaine, either direction | Q01959 | LLC-PK1 hDAT cells, [14C]-dopamine uptake with cocaine IC80; actives deviate in either direction | B-score at 10 µM | 110,000 compounds, 1.3% hits | AID 449768;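 active = Z score or B-score, a plate-position-corrected score, falls beyond the plate's 99.7% confidence bounds, in either direction; inactive = both scores lie inside the 99.7% bounds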;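 also: scored against the spread of the other compound wells on the same plate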
EphB4 ephrin blk: EphB4-ephrin-B2 interaction antagonism; P54760; EphB4 LBD / TNYL-RAW-Alexa532 peptide, fluorescence polarization; inhibition, % at 7 µM; 97,000 compounds, 0.15% hits; AID 720;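 active = inhibition above the screen-wide mean inhibition plus 3 SD, cut at about 15% in these data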;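 also: 0% = DMSO wells and 100% = excess unlabeled TNYL-RAW peptide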
Target sequence (P54760 whole entry, looked up, the tested form may be a part): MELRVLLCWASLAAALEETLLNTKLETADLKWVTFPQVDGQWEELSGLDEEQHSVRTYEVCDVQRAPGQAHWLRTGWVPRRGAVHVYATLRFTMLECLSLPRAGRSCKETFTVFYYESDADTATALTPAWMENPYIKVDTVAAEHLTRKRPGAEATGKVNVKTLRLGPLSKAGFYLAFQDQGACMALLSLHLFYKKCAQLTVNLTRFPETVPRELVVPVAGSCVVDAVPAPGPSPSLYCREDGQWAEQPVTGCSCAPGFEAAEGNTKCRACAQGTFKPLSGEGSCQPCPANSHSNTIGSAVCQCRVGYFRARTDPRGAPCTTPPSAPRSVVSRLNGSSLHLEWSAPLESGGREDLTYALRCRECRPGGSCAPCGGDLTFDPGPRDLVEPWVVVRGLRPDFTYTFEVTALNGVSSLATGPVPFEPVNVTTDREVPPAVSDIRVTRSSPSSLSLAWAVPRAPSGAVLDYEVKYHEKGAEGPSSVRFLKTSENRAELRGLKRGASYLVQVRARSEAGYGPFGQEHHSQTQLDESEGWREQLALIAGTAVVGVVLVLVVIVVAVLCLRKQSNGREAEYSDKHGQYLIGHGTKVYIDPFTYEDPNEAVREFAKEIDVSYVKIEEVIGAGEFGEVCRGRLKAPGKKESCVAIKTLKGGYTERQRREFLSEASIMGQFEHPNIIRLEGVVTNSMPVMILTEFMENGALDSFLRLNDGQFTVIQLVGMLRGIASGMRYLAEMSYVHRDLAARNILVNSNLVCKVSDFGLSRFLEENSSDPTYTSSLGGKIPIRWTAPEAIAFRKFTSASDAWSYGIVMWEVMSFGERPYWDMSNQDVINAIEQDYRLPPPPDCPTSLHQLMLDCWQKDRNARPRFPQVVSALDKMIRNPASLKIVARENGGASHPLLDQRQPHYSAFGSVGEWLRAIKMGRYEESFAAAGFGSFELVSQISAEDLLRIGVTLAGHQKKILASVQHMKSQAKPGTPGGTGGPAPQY
* hit, by the source's call; / = no result given.

SMILES	D1 allo mod	hDAT+cocaine	EphB4 ephrin blk
O=C(c1ccncc1)N1CCN(C(=O)c2cccc3ccccc23)CC1	-0.00448	0.166	-1.7
Cn1c(C(=O)OC(C(=O)NCc2ccco2)c2ccncc2)cc2sccc21 (stereo unspecified)	/	0.0126	-1.8
CSc1nc(NCc2ccco2)c2c3c(sc2n1)CN(C)CC3	-4.05*	0.294	-8.7
Cn1c(-c2nnn(-c3ccc(F)cc3)n2)cc2ccccc21	/	-1.61	/
O=C(c1cccc(S(=O)(=O)N2CCCCC2)c1)N1CCN(S(=O)(=O)c2ccc(F)cc2)CC1	/	/	-0.5
CCOc1cc(C2CC(=O)c3c(ccc4ccccc34)N2)ccc1O (stereo unspecified)	/	-1.57	6.7
CCOc1cc(-c2cc(-c3ccccc3)nc(N)c2C#N)ccc1O	/	-0.864	-0.2
CCCc1cc(=O)[nH]c(SCC(=O)c2cc(C)n(C3CC3)c2C)n1	/	1.8	-4.0
CCOC(=O)CSc1nnc(CSc2nc3sc4c(c3c(=O)[nH]2)CCCC4)n1-c1ccccc1	/	1.87*	0.3
Cc1cc(NC(=O)Nc2cc(C)nn2-c2ccccc2)n(-c2ccccc2)n1	0.0422	-0.0361	-5.3
Cc1cccc(N2C(=O)CC(Sc3nc(-c4ccccc4)c4cc(Cl)ccc4n3)C2=O)c1 (stereo unspecified)	/	0.407	-1.0
CCN(CC)C(=O)C1CCCN(c2ccc([N+](=O)[O-])cc2/C=N/NC(=O)c2cccc([N+](=O)[O-])c2)C1 (stereo unspecified)	/	/	5.6
COC(=O)[C@H](CCSC)NS(=O)(=O)c1ccccc1Br	/	-1	/
Nc1nc(-c2nc3ccccc3[nH]2)cs1	-2.76*	0.445	-0.1
COc1ccc(OC)c2c1C(=O)c1ccccc1C2=O	/	0.38	-1.7
Cc1occc1-c1nnc(SCC(=O)NCCc2ccccc2)n1C(C)c1ccccc1 (stereo unspecified)	/	2.71*	/
CC(O)CNc1nc2c(c(=O)n(C)c(=O)n2C)n1Cc1cccc(C(F)(F)F)c1 (stereo unspecified)	/	1.83*	4.2
Cc1nn(Cc2n[nH]c(=S)n2Cc2ccccc2)c(C)c1Cl	/	-0.596	13.7
Cc1nn(Cc2ccc(C(=O)N3c4ccc(F)cc4CCC3C)o2)c(C)c1Br (stereo unspecified)	0.0659	3.33*	-5.8
COc1ccc(N(C)C(=O)CCC(=O)Nc2ccc3nc(N4CCOCC4)cc(C)c3c2)c(OC)c1	-0.66	3.2*	-3.2
c1ccc(CN2CCN(c3ncnc4c3[nH]c3ccccc34)CC2)cc1	-4.86*	2.87	-0.1
COc1ccc(C2CC(c3ccc(Cl)cc3)Nc3nc(NC(=O)c4ccco4)nn32)cc1 (stereo unspecified)	-0.0848	0.334	2.6
N/C(=N\OC(=O)c1ccc(Cl)cc1)c1ccc(Cl)cc1	/	0.131	0.8
O=C(c1cnn2c(C(F)(F)F)cc(-c3ccco3)nc12)N1CCCc2ccccc21	0.234	1.95*	-3.9
O=C(c1ccccc1)c1cncc(Br)c1	1.05	-8.1*	1.7
SMILES	D1 allo mod	hDAT+cocaine	EphB4 ephrin blk
CCN(CC)C(=O)c1sc(NC(=O)c2ccoc2C)c(C(=O)OC)c1C	1.15	-0.0268	/
Cn1cc(C(F)(F)F)nc1-c1ccc(OCC(O)CNCCOc2ccc(O)c(C(N)=O)c2)cc1 (stereo unspecified)	/	-0.197	/
Nc1ccc(C(=O)Nc2nc3ccccc3s2)cc1	-6.56*	0.424	-1.2
Cc1ccc(NC(=O)c2onc(C)c2Cl)cc1	/	-2.64*	-12.0
CCOC(=O)N1CCN(C(=O)C2CCC(C(=O)N3CCN(C(=O)OCC)CC3)CC2)CC1 (stereo unspecified)	-0.461	/	-7.1
Cc1ccc(-c2cc(C(=O)NCc3ccccn3)c3ccccc3n2)cc1C	/	1.99	7.5
CN1C(=O)OC(C)(C)C1=O	/	-0.245	/
CC1CC(=O)NN=C1c1ccc(NCCO)c([N+](=O)[O-])c1 (stereo unspecified)	/	-2.61*	-9.8
O=C(N/N=C/C=C/c1ccccc1)c1cc2c(ccc3ccccc32)o1	/	-0.053	-7.4
Cc1ccc(C)c(C(=O)CN2C(=O)c3ccccc3S2(=O)=O)c1	/	-0.15	3.9
CCOC(=O)c1nnn(-c2nonc2N)c1-c1ccc(OCC)cc1	3.13	-0.13	-5.8
CCC1=C2CC[C@H]3C(=O)N(CC(=O)OC)C(=O)[C@H]3[C@H]2[C@@]2(C)C(=NCC(=O)OC)OC(=O)N2C1=O	/	-0.0185	/
Cc1nc(C)c(-c2csc(NCc3ccco3)n2)s1	2.68	-1.27	0.2
C=CCOC(=O)N1CCN(c2cccc(C(F)(F)F)c2)CC1	-0.201	1.02	6.8
C/C=C/C=C\C(=O)Nc1cccc(C2=NOC3(C2)C[C@@H](C(N)=O)N(C(=O)c2cc([N+](=O)[O-])cc([N+](=O)[O-])c2)C3)c1 (stereo partly specified)	/	-0.841	/
CSc1ncccc1C(=O)OCc1ccccc1	/	1.34	-10.3
Cc1[nH]c2ccccc2c1-c1nc2ccccc2[nH]1	-2.72*	-0.187	/
CCC(=O)Oc1ccc(C(=O)Nc2ccc3c(c2)C(=O)N(C2CCCCC2)C3=O)cc1	/	0.245	-2.5
CCN(CC)S(=O)(=O)c1ccc2oc(SCC3CN=C(c4ccc(OC)cc4)S3)nc2c1 (stereo unspecified)	-1.21	1.15	-2.9
O=C(NCc1ccccc1)C1(C(F)(F)F)C/C(=C\CCO)CCCO1 (stereo unspecified)	/	-0.606	/
CN(c1cccc(NC(=O)CN(c2ccc(C34CC5CC(CC(C5)C3)C4)cc2)S(C)(=O)=O)c1)S(C)(=O)=O	/	0.495	-2.9
CCOCCCNC(=S)N1C2CCC1CC(NC(=O)NC13CC4CC(CC(C4)C1)C3)C2 (stereo unspecified)	/	-0.175	-0.9
CCc1nc(C)cn1S(=O)(=O)c1cc(C)c(OC)c(C)c1C	/	-0.133	0.9
COc1ccc(CNC(=O)CSc2nc(-c3ccccc3)cc(-c3cccs3)c2C#N)cc1	/	-0.496	-1.9
CCOc1ccccc1N(CC(=O)Nc1cc(OC)ccc1OC)S(C)(=O)=O	/	-9.11*	-7.3
SMILES	D1 allo mod	hDAT+cocaine	EphB4 ephrin blk
COC(=O)c1ccc(CSc2nc3ccccc3c(=O)n2-c2ccc(OC)c(OC)c2)o1	-0.202	3.5*	-8.2
CC(NC(=S)NCCc1ccccc1)C(c1cccs1)N1CCN(C)CC1 (stereo unspecified)	/	-0.032	/
Cn1nc(C(F)(F)F)cc1C(=O)NC1CCCCCC1	/	-0.153	-4.4
O=C(Cn1nnc(-c2ccncc2)n1)N1CCc2ccccc21	-0.422	-0.263	0.4
O=C(CN1CCN(c2ccccc2)CC1)Nc1c(C(=O)C2CC2)oc2ccccc12	0.549	-0.65	1.2
O=C(/C=C\Nc1cccc(F)c1)c1ccc2c(c1)OCO2	-6.87*	1.69	3.0
CCN1C(=O)[C@@H]2[C@H](C1=O)[C@@H]1CC(C(=O)OC)=C[C@@H](C(=O)OC)C3C1=C(C(=O)C3(CC)CC)[C@@H]2C (stereo partly specified)	/	-0.597	/
COc1cccc(NC(=O)Cn2c(=O)c3c(ncn3Cc3ccccc3)n(Cc3ccccc3)c2=O)c1	/	0.482	-0.3
CC1CCN(c2nc(-c3ccccc3)c(C#N)c(=O)[nH]2)CC1	/	1	/
Cc1cccc(N(CC(=O)NCCC2=CCCCC2)S(C)(=O)=O)c1C	/	0.226	5.8
Cc1cc(CCN2CCC(=O)NC2=O)ccc1OC(C)C	-0.122	-1.05	1.5
COc1ccc(NC(=O)C=C(C)C)cc1Cl	-3.79*	-0.91	-2.2
Cn1c(SCc2ccc(Cl)cc2)nc(C(F)(F)F)cc1=O	/	-0.101	-4.6
